Screening results as filed in PubChem BioAssay.
Pf growth 48h – P. falciparum growth inhibition at 48 hours (one generation); P. falciparum luciferase growth in erythrocytes, 48 h; Potency, µM (series often up to 28.7 µM), for the others: at the top dose activity change, negative = inhibition, most hits filed as inhibitors; 5.9% of 310,000 active; AID 504832; further: potency means the concentration at half of the fitted maximal effect; on the % scale 0 is the no-effect control and ±100 the full control effect
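Firefly luciferase activity from engineered P. falciparum reports growth; inhibitors lower the luminescent signal. Cultures contained 2% hematocrit erythrocytes at 0.1% final parasitemia.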
FBPA Giardia inh – inhibitors of Giardia lamblia fructose-1,6-bisphosphate aldolase | A8B2U2 | purified Giardia FBPA | Potency, µM (series often up to 59.6 µM), for inactives: at the top dose activity, negative = inhibition, most hits filed as inhibitors | 0.71% of 290,000 active | AID 2451; further: potency means the concentration at half of the fitted maximal effect; on the % scale 0 is the no-effect control and ±100 the full control effect; nearly all actives have a fitted effect of over 55% in size
Target sequence (A8B2U2 whole entry, looked up): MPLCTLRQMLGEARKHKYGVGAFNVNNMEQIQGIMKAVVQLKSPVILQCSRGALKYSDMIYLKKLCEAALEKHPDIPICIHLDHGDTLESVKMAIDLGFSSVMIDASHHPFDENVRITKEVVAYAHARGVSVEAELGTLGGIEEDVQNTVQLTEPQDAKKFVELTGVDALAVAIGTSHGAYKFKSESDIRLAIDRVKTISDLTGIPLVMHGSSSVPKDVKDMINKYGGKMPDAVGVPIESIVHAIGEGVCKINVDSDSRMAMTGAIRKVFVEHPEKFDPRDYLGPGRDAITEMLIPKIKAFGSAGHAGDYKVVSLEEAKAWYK
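Giardia FBPA (40 nM reagent) was preincubated 10 min at RT with compound (up to 57.5 uM final), then substrate plus GAPDH/TPI/NAD/arsenate coupling system with diaphorase/resazurin was added; resorufin fluorescence (525/598 nm) was read after 20 min.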
Shiga inhibitor – inhibitors of Shiga toxin in Vero cells | Vero cells, Shiga toxin protein synthesis inhibition reporter | inhibition, % at 38.7 µM | 9.2% of 290,000 active; in the data active means inhibition mostly above about 28%, no sharp cut-off; inactive means mostly below about 43%; further: 0% is about no effect
Pf growth 96h – P. falciparum growth inhibition at 96 hour, primary screen for plastid delayed-death inhibitors; P. falciparum luciferase reporter growth, 96 h; Potency, µM (series often up to 28.7 µM), inactives show at the top dose activity change, negative = inhibition, most hits filed as inhibitors; 6.9% of 320,000 active; AID 504834; further: potency means the concentration at half of the fitted maximal effect; on the % scale 0 is the no-effect control and ±100 the full control effect
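Cell-based qHTS: luciferase-tagged P. falciparum in erythrocytes (2% hematocrit, 0.05% parasitemia final) incubated with compounds for 96 hours, 37 C, 5% CO2; luciferase detection reagent then added and luminescence measured.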
CHX counter – counter-screen hit for Shiga toxin inhibitors, cycloheximide. cell reporter, cycloheximide protein synthesis inhibition counterscreen. max response, %. 12% of 300,000 active. AID 2314; in the data active means max response mostly above about 13%, no sharp cut-off; inactive means mostly below about 14%; further: read at 38.3 µM for the half of the compounds with a filed dose; 0% is about no effect
NS1 function inh – influenza NS1 inhibition. Potency, µM (highest dose often 46.1 µM), for inactives: top-dose activity, positive = more growth. 0.4% of 270,000 active. AID 2326; calls by dose curve; further: potency means the concentration at half of the fitted maximal effect; actives are rising curves; nearly all actives have a fitted effect of over 50% in size
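In this qHTS, NS1 from influenza A is expressed in budding yeast, where it slows growth. Cells are switched from glucose to 2% galactose medium (pH 6.0, -URA), treated with compound, and growth recovery is read at OD600.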
* marks the source's active call; other numbers are inactive results; i = inactive; ? = inconclusive; / = no result given; + = active, no number; [ ] = another dose, or the depositor's remark. Sampled rows, rich in hits. Any-hit rate of the full collection: about 21%. Unless noted, the call rests on the fitted dose curve; in most records, active means well fitted curve in the direction sought with a large enough effect; inconclusive means small, poorly fitted or top-dose-only effect, or another doubt; inactive means no such curve, though single readings can be large; an effect the other way counts as inactive or inconclusive.

SMILES | Pf growth 48h | FBPA Giardia inh | Shiga inhibitor | Pf growth 96h | CHX counter | NS1 function inh
COCCN(C(=O)c1cc(Cl)nc2ccccc12)c1c(N)n(Cc2ccccc2)c(=O)[nH]c1=O | -4.4% | / | / | -13.8% | / | /
Cc1nc2ccc(NC(=O)COc3ccccc3)cc2s1 | 57.1% | 6.8% | 32.7 | 62.6% | 22.8* | /
Cc1nc2ccc(NC(=O)COc3cccc(F)c3)cc2s1 | -22.4% | -4.7% | 30.5 | 27.2% | 25.8* | -6.1%
CCOC(=O)c1cc(NC(=O)C2C3CCC(O3)C2C(=O)O)cc(C(=O)OCC)c1 (configuration not stated) | ? | 2.5% | -5.3 | ? | 3.8 | 2.3%
COCCN1C(=O)C(=O)/C(=C(/O)c2ccc(OC(C)C)cc2)C1c1cccnc1 (configuration not stated) | 4.9% | ? | -3.1 | 14.7µM* | -1.8 | 2.4%
CN1c2ccccc2C(C)(C)[C@]12C=Cc1cc(O)ccc1O2 | ? | -22.6% | 57.9 | / | 38.0* | 4.8%
O=C(CCC(=O)OCC(F)(F)C(F)F)Nc1ccccc1F | -4.9% | 5.9% | 23.7 | ? | 8.4 | /
CCOC(=O)c1csc(NC(=O)CN2CCCCC2)n1 | 5.1%[0.00184 µM] | -20.4% | -6.5 | 9.7% | -6.2 | 5.8%
CCOC(=O)N1CCN(C(=O)C2CCC(=O)N(CCCc3ccccc3)C2)CC1 (configuration not stated) | 3.9% | / | -3.4 | ? | -1.9 | 1.6%
CCN(c1ccccc1)S(=O)(=O)c1ccc(Cl)c(NC(=O)COC(=O)c2ccc(O)cc2)c1 | ? | 10.0% | 19.7 | 11.7µM* | -0.5 | 11.7%
COc1ccccc1NC(=O)N1CCN(c2ccnc3cc(Cl)ccc23)CC1 | 2.08µM* | -1.6% | -1.9 | 2.62µM* | 2.6 | -9.5%
COc1ccc(C2N(C(=O)CN3CCCC3)CCCN2S(=O)(=O)c2ccccc2)cc1 (configuration not stated) | 5.22µM* | -10.4% | 19.0 | ? | 10.7 | ?
COc1cc(C=O)ccc1OCCOc1ccccc1[N+](=O)[O-] | 18.0% | 0.1% | 85.4* | 14.4% | 28.1* | -0.9%
COc1ccc(C(=O)NC(CCSC)C(=O)NCc2nnc3ccccn23)cc1 (configuration not stated) | 31.1% | / | / | 20.9% | / | /
COc1cccc(NS(=O)(=O)c2ccc3c(c2)NC(=O)C(C)S3)c1 (configuration not stated) | ? | 5.3% | 3.8 | ? | -3.1 | 24.5%
CC(C)(C)NC(=O)NC(=O)COc1ccccc1C#N | 144.2% | -1.3% | + | 84.7% | 65.7* | 2.4%
O=C(O)c1cn(-c2ccccc2)nc1-c1cccnc1 | / | 0.1% | 6.5 | / | 4.3 | ?
O=C(COC(=O)Cn1cnc2ccccc21)Nc1ccc2c(c1)C(=O)c1ccccc1C2=O | 154.3% | -1.8% | 18.1* | 298.0% | 67.0* | 10.0%
O=C(N/C(=C/c1cccc([N+](=O)[O-])c1)C(=O)N1CCOCC1)c1ccccc1Br | -0.6% | / | -9.4 | ? | 7.2 | 8.7%
Brc1ccc2oc(-c3ccn[nH]3)cc2c1 | 335.1% | -4.2% | 119.5* | 108.3% | 70.1* | -5.2%
CN(Cc1ccccc1)C(=O)C1CCN(S(=O)(=O)c2ccc3nc4c(c(C(=O)O)c3c2)CCCC4)CC1 | ? | -5.7% | -1.0 | ? | -6.3 | 17.7%
CC1(OC(=O)C2CCCC2)C(=O)C=C2C=C(c3ccsc3)N(Cc3ccco3)C=C2C1=O (configuration not stated) | 11.7µM* | ? | 28.9 | 13.1µM* | -0.4 | 3.2%
CCCCCC(=O)Nc1cccc(C2=NOC3(C2)C[C@@H](C(N)=O)N(C(=O)CC(c2ccccc2)c2ccccc2)C3)c1 (some centres not stated) | -14.6% | 0.6% | -9.3 | ? | -3.9 | -10.8%
Cc1csc(NC(=O)c2ccc(S(=O)(=O)N3CCCC3)cc2)n1 | 55.1% | -3.3% | 39.3 | -2.5% | 17.1* | -2.2%
Nc1ccccc1C(=O)N/N=C1/C2CN3CCN(C2)CC1(Cc1ccccc1)C3 | 20.3% | 2.6% | 28.6 | -4.2% | -5.5 | /
O=C(CCN1C(=O)c2ccccc2S1(=O)=O)Nc1ccc2c(c1)OCCO2 | 21.6% | -11.0% | 37.4 | -13.1% | 34.2* | -7.2%
COc1ccccc1CNC(=O)N1CCN(c2ccccc2Cl)CC1 | ? | 2.5% | -8.2 | ? | 0.5 | 8.7%
COc1ccc(NC(=O)c2cc(F)cc(F)c2)cc1Cl | 117.4% | -1.2% | 82.0* | / | 27.4* | 6.6%
O=C(CNc1cccc(F)c1)N1CCc2ccccc2C1 | / | 3.0% | 125.8* | 114.6% | 61.9* | -34.0%
O=C(CN1C(=O)c2ccccc2S1(=O)=O)N1CCN(c2ccccc2F)CC1 | 71.9% | 5.8% | -11.6 | 5.86µM* | -1.4 | 3.9%
